Compound activity from PubChem.
The list is a sample of the results.
aSyn UTR act – Activators via SNCA 5'UTR binding, MLPCN. alpha-synuclein 5'UTR reporter, activators screen. activity score, % (tested at 7.5 µM), hits read low. actives 7.1% (n = 300,000). AID 1814; in the data active = activity score below about -60%
* hit, by the source's call.

SMILES | aSyn UTR act
O=C(N=C1N=C2C=CC=CN2Cc2ccccc21)c1ccc(S(=O)(=O)N2CCCC2)cc1 | -134*
Cc1onc(-c2ccccc2)c1C(=O)OCCOc1cccc(Cl)c1 | -70*
CC(C)c1ccc(/C=N/N2CCN(c3ccccn3)CC2)cc1 | -122*
COCCN=c1scc(-c2cccs2)n1/N=C/c1ccc(O)c(O)c1O | 67
Clc1ccc(-c2cc(CSc3cccc(Cl)c3)on2)cc1 | -67*
CCCC(=O)c1ccc(N2CCOCC2)c(F)c1 | -97*
O=S(=O)(c1ccc(OCc2nc3ccccc3s2)c(Cl)c1)N1CCOCC1 | -141*
CC(=O)C(C)Oc1ccc2c3c(c(=O)oc2c1)CCCC3 (stereo not drawn) | -79*
S=C(Nc1ccccc1)N1CCCCCCC1 | -88*
Cc1cc(C)nc(Sc2ccc3nnnn3n2)n1 | -72*
Cc1ccc2cc(CN(CC3CCCO3)C(=S)Nc3ccccc3)c(=O)[nH]c2c1C (stereo not drawn) | 72
Cc1ccc(OCc2cc(C(=O)N(CCO)Cc3cccs3)no2)cc1C | -81*
c1ccc(-n2ncc3c2ncn2nc(-c4ccco4)nc32)cc1 | -131*
CCOc1ccc(-c2nc(CCl)cs2)cc1 | -70*
CCNC(=O)Nc1nc2ccccc2s1 | -97*
Clc1ccc(-c2nc3ccncc3[nH]2)cc1 | -101*
C(=N\Nc1nc2ccccc2[nH]1)/c1ccncc1 | -147*
Cc1ccc(C)c(-c2[nH]ncc2CN2CCCC(CO)(Cc3ccccc3C)C2)c1 (stereo not drawn) | 33
c1ccc2c(c1)Cn1c-2nc2ccccc21 | -124*
Nn1c(SCC(=O)NC(=O)Nc2ccc3c(c2)OCCO3)nnc1C1CC1 | -96*
CC(=O)Nc1ccc(/C=C/c2noc(-c3ccccc3O)n2)cc1 | -163*
Cc1nc(C(=O)Nc2ccccc2)sc1C1(C)CC(c2cccnc2)=NO1 (stereo not drawn) | -111*
Nc1ccc2nc(SCc3cccc(F)c3)sc2c1 | -139*
Cc1nn(-c2nnc(NCc3ccccc3)nn2)c(C)c1Br | -85*
c1ccc(CNc2c3ccccc3nc3ccccc23)cc1 | -332*
SMILES | aSyn UTR act
Cc1nnc(N/N=C\c2ccc(-c3ccccc3[N+](=O)[O-])o2)n1N | -75*
Cc1ccc2c(c1C)NC(=O)CC(c1ccccc1O)=N2 | -83*
CC(/C=N\NC(=O)CN1CCN(Cc2ccccc2)CC1)=C\c1ccco1 | -94*
COc1ccc(/C=C(\C#N)c2nc3ccc(C)cc3[nH]2)cc1Oc1ccc(C(F)(F)F)cc1[N+](=O)[O-] | -85*
Cn1c(CNc2ccc(Br)cc2)nc2ccccc21 | -172*
CCOc1ccc(-c2ccc(SCc3ccccn3)nn2)cc1 | -132*
C/C(=N\OC(=O)NC1CCCCC1)c1sc(-c2ccccc2)nc1C | -115*
C=CCN1N=C(/C=C/c2ccc(C)cc2)CCC1=O | -89*
COc1ccc(C(=O)Nc2ccc3c(c2)OCCO3)cc1Br | -255*
Nc1nc(Nc2cccc(F)c2)nc2ccccc12 | -196*
COc1ccc(-c2nnc(-c3cccs3)o2)cc1OC | -148*
Cc1cc(C)c2cc(CN(CC3CCCO3)S(=O)(=O)c3ccc4c(c3)OCCO4)c(=O)[nH]c2c1 (stereo not drawn) | -94*
OC[C@H]1O[C@@H](n2cnc3c(Nc4ccccc4)ncnc32)[C@H](O)[C@@H]1O | -79*
COc1ccc2oc(C(=O)C3CC3)c(N)c2c1 | -133*
Cc1occc1C(=O)NCCc1ccc(Cl)cc1 | -125*
O=C1CCCN1CCCNc1ncnc2c1cnn2-c1ccc(Cl)cc1 | -152*
CCN(CC)c1ccc(/C=N/NC(=O)c2cccc(S(=O)(=O)N3CCOCC3)c2)c(O)c1 | 129
CCc1ccc(OCC(=O)O/N=C(\N)c2ccccn2)cc1 | -91*
COCCNC(=O)c1sc2nc(-c3ccccc3)cn2c1C | -77*
Cc1cc(C2=NNC(=NC3CC3)SC2)c(C)n1-c1ccccc1 | 95
O=C(COc1ccc(Cl)cc1)Nc1ncccn1 | -99*
CCC(=O)Nc1cccc(NC(=S)NC(=O)c2cccc(C)c2)c1 | -172*
FCCCOc1ccc(/C=N/OCc2c(Cl)cccc2Cl)cc1 | -94*
CSc1ccccc1-c1nnc(-c2ccc(Cl)c(Cl)c2)o1 | -98*
Cc1nn(-c2nc3ccccc3[nH]2)c(N)c1-c1ccccc1 | -183*
SMILES | aSyn UTR act
Cc1cc(C)nc(SCc2csc(-c3ccccc3)n2)n1 | -91*
COc1ccccc1CNS(=O)(=O)c1ccc(-c2cc(C)no2)cc1 | 80
CCOC(=O)C1=C(COc2ccc(C)cc2)NC(=O)NC1c1cc(C)ccc1C (stereo not drawn) | -86*
O=c1c2cc(Br)ccc2[nH]c(=S)n1Cc1ccccn1 | -70*
COc1cc(Cl)c(C)cc1NC(=O)c1cccc(OC)c1OC | -137*
Nc1ccc(C(=O)n2c3ccccc3c3ccccc32)cc1 | 117
N#Cc1c(N)nc2c(c1N)CC(=O)N2c1ccc(Cl)cc1 | -132*
COc1ccc2c(c1)CCc1c(C(=O)N3CCCc4ccccc43)noc1-2 | -66*
COC(=O)Cc1ccc(NC(=O)c2ccc(C(C)(C)C)cc2)cc1 | 124
Cc1[nH]n(C(N)=S)c(=O)c1N=Nc1cccc(Cl)c1 | -126*
COc1ccccc1C(=O)Nc1cc2cc(Cl)ccc2oc1=O | -123*
CCc1ccc(NC(=O)Nc2cnccn2)cc1 | -104*
COc1ccc(-c2nnc(SCC(=O)Nc3cccc(Cl)c3)o2)cc1 | -179*
Cc1ccccc1/C=N/N1CCN(c2ccccc2)CC1 | -131*
CC1CN(C(=O)c2cccc(COc3ccccc3Cl)c2)CC(C)O1 (stereo not drawn) | -145*
CCN(CC)C(NC(=O)c1ccccc1)C(=O)c1ccccc1 (stereo not drawn) | -69*
CC(=Nc1cccc(C)c1)c1sc2ccccc2c1O | -215*
CC(=O)c1ccc(OCc2cc(C(=O)N3CCOCC3)no2)cc1 | -154*
CN1CCN(S(=O)(=O)c2ccc(Br)c3nsnc23)CC1 | -70*
CC1CCN(C(=O)C2CC(c3ccc(F)cc3)=NO2)CC1 (stereo not drawn) | -88*
Cc1cccc(N=Nc2c(C)[nH]n(C(N)=S)c2=O)c1C | -199*
COc1cc(SC)ccc1C(=O)Nc1ccon1 | -109*
CCN1CCCC1CNC(=O)c1cc(COc2ccc(C)c(C)c2)on1 (stereo not drawn) | -63*
COCCNc1nc(N)c([N+](=O)[O-])c(NC2CCCCC2)n1 | 68
CCCCNc1c(-c2cccc(-c3cc(C(C)=O)cs3)c2)nc2ccc(C)cn12 | -71*
SMILES | aSyn UTR act
Cc1cnc(NC(=O)c2sc(Nc3ccccc3)nc2N)o1 | -115*
CC(=O)Nc1ccc(-c2csc(Nc3ccc(Cl)cn3)n2)cc1 | -127*
O=C(NCc1ccco1)c1cc(-c2cccs2)on1 | -297*
CC(=O)c1ccc2oc3ccccc3c(=O)c2c1 | -81*
Cc1cc(-c2ccc(C(C)C)c(S(=O)(=O)N3CCN(c4ccccc4)CC3)c2)on1 | 56
O=c1cc2oc3cc(O)c(O)cc3c(-c3ccccc3[N+](=O)[O-])c-2cc1O | 71
Clc1ccc(-n2nnc(-c3ncc[nH]3)n2)cc1Cl | -171*
CSc1ccc(/C=N/NC(=O)c2cccc(O)c2)cc1 | -167*
O=[N+]([O-])c1ccc(NCCOc2ccccc2Cl)nc1 | -74*
CSc1ccccc1-c1nc(-c2ccncc2)no1 | -195*
CCOC(=O)N1CCN(/C=C(\C#N)c2nc3ccccc3s2)CC1 | -94*
NNCCc1ccccc1 | -133*
COc1nc(N/N=C/c2ccc(-c3ccccc3[N+](=O)[O-])o2)nc(N2CCOCC2)n1 | -105*
Cc1ccc2nc(NC(=O)[C@H](C)N3C(=O)C4CC=CCC4C3=O)sc2c1 (stereo partly drawn) | 63
